# Results as given in the supplement of paper PMC6555819.
# Experiments:
# Assay in all cases: PBM binding z-score (relative to random genomic background probes); higher = stronger binding; sequences stand for … in GC…GCGATTGACAGCGTAGAATGAAGG
# [1] = tested on: PPARg:RXRa DBDmut IVT, anti-RXR (DBD mutation: RXRa K156A/R161A, NR concentration 270 nM, RXRa partner concentration 90 nM)
# Summary of the method: (§1)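 Antibodies against each partner of ligand-free nuclear receptor dimers (one per run) detected binding on custom Agilent 4×180K protein-binding microarrays after 1 h incubation. The double-stranded probes had 34-nt variable regions carrying direct-repeat seeds, single-nucleotide variants, half-site ablations and random human genomic background sequences. Binding z-scores, from regression-normalized fluorescence, use the random background probes as reference.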
# [2] = tested on: PPARg:RXRa IVT, anti-PPARg (NR concentration 270 nM, RXRa partner concentration 90 nM)
# Summary of the method: as §1
# [3] = tested on: PPARg DBDmut:RXRa IVT, anti-PPARg (DBD mutation: PPARg1 K132A/R137A, NR concentration 270 nM, RXRa partner concentration 90 nM)
# Summary of the method: as §1
# [4] = tested on: PPARg DBDmut IVT, anti-PPARg (DBD mutation: PPARg1 K132A/R137A, NR concentration 270 nM)
# Summary of the method: as §1
# [5] = tested on: PPARg homodimer (NR concentration 180 nM)
# Summary of the method: as §1
# [6] = tested on: PXR:RXRa (NR concentration 270 nM, RXRa partner concentration 90 nM)
# Summary of the method: as §1
# [7] = tested on: PXR homodimer (NR concentration 270 nM)
# Summary of the method: as §1
# [8] = tested on: RARa:RXR (NR concentration 270 nM, RXRa partner concentration 90 nM)
# Summary of the method: as §1
# [9] = tested on: RARa homodimer (NR concentration 270 nM)
# Summary of the method: as §1
# [10] = tested on: RARb:RXRa (NR concentration 270 nM, RXRa partner concentration 90 nM)
# Summary of the method: as §1
# [11] = tested on: RARb homodimer (NR concentration 270 nM)
# Summary of the method: as §1
# [12] = tested on: RARg:RXRa (NR concentration 270 nM, RXRa partner concentration 90 nM)
# Summary of the method: as §1
# [13] = tested on: RARg homodimer (NR concentration 270 nM)
# Summary of the method: as §1
# [14] = tested on: RXRa DBDmut IVT, anti-RXR (DBD mutation: RXRa K156A/R161A, NR concentration 90 nM)
# Summary of the method: as §1
# [15] = tested on: RXRa homodimer (NR concentration 180 nM)
# Summary of the method: as §1
# [16] = tested on: THRa:RXRa (NR concentration 90 nM, RXRa partner concentration 90 nM)
# Summary of the method: as §1
# [17] = tested on: THRa homodimer (NR concentration 90 nM)
# Summary of the method: as §1
# [18] = tested on: VDR homodimer (NR concentration 270 nM)
# Summary of the method: as §1
Sequence,PBM binding z-score [1],PBM binding z-score [2],PBM binding z-score [3],PBM binding z-score [4],PBM binding z-score [5],PBM binding z-score [6],PBM binding z-score [7],PBM binding z-score [8],PBM binding z-score [9],PBM binding z-score [10],PBM binding z-score [11],PBM binding z-score [12],PBM binding z-score [13],PBM binding z-score [14],PBM binding z-score [15],PBM binding z-score [16],PBM binding z-score [17],PBM binding z-score [18]
GCGACTGGGGAAAAGCAGGTTACCATAAGGTTGG,0.483,0.632,-0.499,-1.11,0.255,-0.0375,-0.35,0.407,-0.675,-0.16,0.416,-0.0185,-0.445,-0.805,0.275,1.25,0.0418,-0.6
CGTCCAAGGTCAATGCTAGGTCAGTGAGAGCATT,3.49,4.04,0.572,-0.0566,6.21,5.05,2.93,6.05,1.51,5.23,5.01,7.45,6.65,3.53,5.06,4.37,2.87,3.36
ACTATTAGTTGAGACGAGGGCATCCGATAGGTTG,0.0561,-0.111,1.09,0.274,-0.612,1.7,0.926,0.817,0.577,0.742,0.79,0.519,0.799,0.829,0.473,2.29,0.321,1.38
GCGACTGGGGCGAAGCAGGTTACCATAAGGTTGG,0.93,0.737,-1.9,-1.09,-0.411,-0.249,-0.709,-0.0547,-0.898,0.235,0.22,-0.0926,-0.296,-1.11,0.0577,1.5,-0.185,-0.569
CCTCGGAGGACGACAGGAGGTCAGAGCTGCCAGA,-0.728,-0.00812,-0.427,-1.79,1.19,1.89,-0.155,2.06,0.247,2.18,2.84,2.54,2.08,-0.23,1.84,2.33,0.421,0.665
ATCTCTAGGTAACAAGTTCAGTGATAGAGAGGAC,3.07,2.7,1.93,1.91,1.18,1.7,1.97,0.777,1.13,1.69,1.92,1.05,1.57,1.06,0.757,1.38,0.931,2.93
ATCGAAAGGTCGACGACGTGAGTATACACCGTTT,0.416,1.22,1.4,1.43,1.37,2.32,-0.182,3.07,0.0928,3.72,2.21,4.04,3.8,1.3,3.94,1.73,-0.597,0.228
TCATATAGGTAATACCGGTGAAAGTCGGCATCTA,3.57,2.28,0.77,0.786,0.599,0.488,0.00655,1.01,0.792,0.224,-0.00712,0.24,0.212,1.35,0.935,0.246,0.113,-0.092
TATACAGGGTCATAGGCCAGAGTACGAATGTCGA,2.32,4.47,2.52,2.28,2.09,4,0.517,5.18,1.43,4.25,3.08,5.43,4.72,2.94,6.27,3.5,0.758,3.52
ATCGAAAGGTGGAAGGTGAGTATACCCACCCGAA,-0.723,0.561,0.498,0.266,0.464,0.15,-0.16,0.474,-0.403,0.83,0.363,0.767,0.717,-1.21,1.12,0.406,-0.497,0.146
CCTAGTTGGTCAAGGTCACCCACGCTATAGGTAC,1.97,3.64,0.717,1.37,4.86,4.16,2.4,4.82,3.27,4.16,4.38,4.42,4.75,1.81,4.47,4.22,4.66,4.05
TCTGCTAGGTCAGTTGGTCAGCCAACGAGCTGCC,2.34,2.92,2.07,0.334,0.252,0.152,-0.764,0.399,-1.63,3.3,2.3,2.84,3.3,0.162,0.782,1.06,-0.436,-0.81
CCTACTGGGCAATTCAGAGGTCATTGATCATATG,1.37,1.97,0.00726,-0.498,2.09,4.71,2.44,4.45,0.887,2.82,3.57,3.21,2.73,0.679,3.76,2.98,1.16,3.05
TTACCAAGGTGAAAGGTCGTCGATGCACGCCTTG,2.84,5.42,0.568,0.68,1.99,4.17,-0.076,6.52,-0.215,3.27,2.78,4.43,2.22,0.201,6.2,3.55,0.956,0.709
AGAATGAGGTTACCAAAGATCAGGAAAACGCTTG,4.01,3.35,0.931,0.626,0.925,1.57,-0.0296,2.1,0.339,1.95,0.544,2.13,1.58,1.15,2.56,2.88,0.443,0.0267
TCAAGCAGGCCAGAGGGTCACTCAAGAGGTACGG,1.38,0.884,-1.19,-1.55,0.379,1.65,-0.357,2.52,-0.42,2.51,2.73,2.61,2.21,0.592,2.67,1.68,-0.21,0.557
